High-throughput results: PubChem BioAssay, National Center for Advancing Translational Sciences (NCATS)
JMJD2A Tudor – inhibitors of human JMJD2A Tudor domain. 4.4% of 390,000 active. AlphaScreen JMJD2A-Tudor / H3K4me3 peptide binding. Potency, µM (highest dose often 114 µM), inactives show at the highest dose activity change, negative = inhibition, usual class: inhibitors. O75164; further: potency means the concentration at half of the fitted maximal effect; on the % scale 0 is the no-effect control and ±100 the full control effect; nearly all actives have a fitted effect of over 50% in size
BAZ2B inh – BAZ2B (human) inhibition; Q9UIF8; AlphaScreen BAZ2B-H3K14Ac peptide displacement; Potency, µM (highest dose often 114 µM), for inactives: at the highest dose activity change, negative = inhibition, usual class: inhibitors; 4.4% of 360,000 active; further: potency means the concentration at half of the fitted maximal effect; on the % scale 0 is the no-effect control and ±100 the full control effect; nearly all actives have a fitted effect of over 60% in size
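AlphaScreen displacement of biotin-H3(5-23)K14Ac peptide (50 nM final) from BAZ2B (50 nM final) in PBS pH 7.4, 0.01% Tween-20; complex preformed 30 min RT, then compounds (top 110 uM) 30 min RT, beads 20 min dark.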
PLK1 PBD block – blocks phosphopeptide binding to human PLK1 polo-box domain; P53350; Potency, µM, without a hit: max response, negative = inhibition, hits mostly inhibitors; 2.8% of 360,000 active; Plk1 PBD binding of FITC phosphopeptide, fluorescence polarization; further: potency means the concentration at half of the fitted maximal effect; series mostly up to about 57 µM; on the % scale 0 is the no-effect control and ±100 the full control effect; nearly all actives have a fitted effect of over 65% in size
PI5P4K alpha inh – PI5P4K alpha (human) kinase inhibition. PI5P4Kalpha enzyme, ADP-Glo luminescence, 60 min; hits give low values. max response, %. 1.2% of 330,000 active. AID 652105; active means max response of -50% or lower; inconclusive means between -30% and -50%; inactive means -30% or higher; further: value at the top dose of about 77 µM; on the % scale 0 is the no-effect control and ±100 the full control effect
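Enzyme plus substrate dispensed, test compounds pinned in, then ATP (5 microM final) added. After 60 min at RT, ADP-Glo reagent 1 for 45 min and reagent 2 for 30 min preceded luminescence imaging.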
HP1b binding inh – inhibitors of HP1-beta chromodomain binding to methylated histone tails; P83916; AlphaScreen HP1-beta / biotin-H3K9me3 peptide binding; Potency, µM (top dose mostly 114 µM), without a hit: top-dose activity change, negative = inhibition, actives largely listed as inhibitors; 0.56% of 390,000 active; AID 540317; further: potency means the concentration at half of the fitted maximal effect; nearly all actives have a fitted effect of over 70% in size
Target sequence (P83916 whole entry, looked up): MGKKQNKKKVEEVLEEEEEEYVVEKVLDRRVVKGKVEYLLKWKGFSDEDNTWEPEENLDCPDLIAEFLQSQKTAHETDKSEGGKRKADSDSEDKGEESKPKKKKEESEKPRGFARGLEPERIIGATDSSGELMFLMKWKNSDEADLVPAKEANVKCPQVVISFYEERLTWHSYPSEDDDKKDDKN
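AlphaScreen: HP1-beta (50 nM) preformed 30 min with biotin-H3(1-18)K9me3 peptide (50 nM) in PBS pH 7.4, 0.01% Tween-20. Compound added for 30 min at RT, then streptavidin donor/nickel chelate acceptor beads (10 ug/mL) for 30 min.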
G9a inh – G9a (human) methyltransferase inhibition | Q96KQ7 | G9a H3K9 monomethylation, AlphaScreen, 2 h | Potency, µM (top dose mostly 102 µM), without a hit: at the highest dose activity, negative = inhibition, hits mostly inhibitors | 8.8% of 350,000 active | AID 504332; further: potency means the concentration at half of the fitted maximal effect; on the % scale 0 is the no-effect control and ±100 the full control effect; nearly all actives have a fitted effect of over 75% in size
Target sequence (Q96KQ7 913-1193 limits assumed): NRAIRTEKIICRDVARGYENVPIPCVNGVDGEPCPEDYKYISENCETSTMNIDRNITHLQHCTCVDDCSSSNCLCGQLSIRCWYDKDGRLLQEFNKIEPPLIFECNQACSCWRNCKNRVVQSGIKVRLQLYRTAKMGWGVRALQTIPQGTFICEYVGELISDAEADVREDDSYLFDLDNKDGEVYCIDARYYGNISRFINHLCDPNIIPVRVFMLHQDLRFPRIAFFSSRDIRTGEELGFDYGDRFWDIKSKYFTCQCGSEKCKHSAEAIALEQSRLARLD
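Using a bead-based AlphaScreen, monomethylated H3K9 product from 2 h room-temperature reactions (G9a 20 nM, peptide 500 nM, SAM 20 uM) was detected with 0.5 ug/mL rabbit anti-H3K9me1 antibody.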
* marks the source's active call; other numbers are inactive results; ? = inconclusive; · = not tested or not shown; [ ] = remark or other dose. An excerpt weighted towards active compounds, which were near 12% of everything screened. Unless noted, the call rests on the fitted dose curve; in most records, active means well fitted curve in the direction sought with a large enough effect; inconclusive means small, poorly fitted or top-dose-only effect, or another doubt; inactive means no such curve, though single readings can be large; an effect the other way counts as inactive or inconclusive.

SMILES	JMJD2A Tudor	BAZ2B inh	PLK1 PBD block	PI5P4K alpha inh	HP1b binding inh	G9a inh
COc1cccc(C(c2sc3nc(-c4ccco4)nn3c2O)N2CCC(O)CC2)c1 (stereo unspecified)	-11%	5%	·	·	89%	?
COC(=O)c1ccc2c(=O)n(Cc3ccc4c(c3)OCO4)c(=S)[nH]c2c1	-10%	-4%	-11%	1	45%	24%
Cc1ccc(NC(=O)c2oc3ccc4c(c3c2C)C(=O)CC(C)(C)O4)c(C)c1	-8%	-1%	·	·	20%	1%[59 µM]
O=C(C[C@H]1C/C=C\CC[C@H](Cc2ccc(F)cc2)C(=O)OC[C@H]2CCCN2C1=O)NCCO	-8%	·	-14%	-2	28%	·
Cc1c(Cc2ccc3c(c2)OCO3)sc(NC(=O)c2ccccc2)c1C(N)=O	-14%	0%	?	-5	11%	32µM*
COc1ccc(C2CC(=O)Oc3ccc(O)cc32)cc1 (stereo unspecified)	·	·	·	·	·	35µM*
Cc1cc(C)c2c(CN3CCN(c4ccccc4F)CC3)cc(=O)oc2c1	·	·	-19%	-3	·	·
COc1ccc(NC(=O)c2cc(C3CC3)nc3c2c(C)nn3-c2ccc(C)cc2)cc1OC	-13%	20%[57.1 µM]	·	·	58%	-3%[59 µM]
CS(=O)(=O)Nc1ccc(-c2ccc3nccn3c2)cc1	·	·	0%	-25	·	·
O=c1c(-c2cc(F)cc(F)c2)nc2cnc(N3CCNCC3)nc2n1Cc1ccc(F)cc1	·	·	·	·	·	14%[0.501 µM]
Cc1ccc(N2C(SCC(=O)O)=NC(=Nc3cccc(C)c3)C23CCCC3)cc1	10µM*	20µM*	-1%	5	14µM*	-46%
Nc1ccccc1C(=O)N=Nc1[nH]c(N)c2ccccc12	79µM*	35µM*	-3%	1	31%	8%[59 µM]
Cc1ccc(Cn2c(=S)[nH]c3ccc(N4CCOCC4)cc3c2=O)o1	22µM*	?	21µM*	·	?	?
O=C(NCc1ccco1)c1ccccc1-c1nc(-c2ccccc2)no1	-21%	56µM*	-11%	·	-5%	-6%
Nc1nc(N)nc(-c2ccccn2)n1	50µM*	20µM*	-2%	6	22%	-44%[59 µM]
COc1cc(CNc2ccc3[nH]c(=O)[nH]c3c2)cc(Br)c1OCC(=O)NC(C)(C)C	56µM*	40µM*	-1%	·	-36%	-12%[12.7 µM]
O=C1OC2(c3ccccc31)c1cc(I)c(O)c(I)c1Oc1c2cc(I)c(O)c1I	·	10µM*	·	·	·	?
O=C(NNC(=S)Nc1cccc(C(F)(F)F)c1)c1ccccc1Cl	-28%	-17%	?	2	-13%	3.2µM*
CC1CCCC(C)N1C(=O)c1cc(-c2ccco2)on1 (stereo unspecified)	-7%	0%	-1%	3	24%	50µM*
O=C(O)/C=C/c1ccc(O)c(O)c1	?	?	-7%	?	13%	11µM*
O=C(CN(CCO)Cc1ccccc1)N1CCN(S(=O)(=O)c2ccccc2)CC1	·	·	-6%	-1	·	·
Cc1c(N/N=C(\C#N)C(=O)c2ccc(Cl)cc2)c(=O)n(-c2ccccc2)n1C	79µM*	25µM*	-14%	-17	-3%	?
CCOc1ccccc1CNC(=O)c1cccc(NC(=O)c2nsc3ccccc23)c1	-10%	1%	·	·	25%[57 µM]	-8%[59 µM]
CCCN1CCC(N(CCc2ccccc2)Cc2ccccc2)CC1	-16%	-2%	-2%	23	21%	-22%
CCCSC1=C(C#N)C(c2ccccc2C)CC(=O)N1 (stereo unspecified)	-8%	7%	?	-11	33%	25µM*
SMILES	JMJD2A Tudor	BAZ2B inh	PLK1 PBD block	PI5P4K alpha inh	HP1b binding inh	G9a inh
O=c1c2ccccc2nc(-c2ccccc2O)n1Cc1ccccc1	79µM*	·	·	·	·	·
Cc1ccc2ccc(C(Nc3cccc(C(F)(F)F)c3)c3cccnc3)c(O)c2n1 (stereo unspecified)	?	-25%	-16%	-2	5%	10µM*
S=C(NCCCCNC(=S)NCc1ccccc1)NCc1ccccc1	-1%	-20%	?	4	-11%	45µM*
COCCn1c(=O)c(-c2cccs2)nc2cnc(N3CCNCC3)nc21	·	·	·	·	·	8%[0.501 µM]
O=C(c1noc2c1CCCC2)N1CCN(c2ccc(F)cc2)CC1	-21%	2%	-2%	·	2%	0%[2.33 µM]
CNS(=O)(=O)c1cn(CC(=O)Nc2ccc(C(C)=O)cc2)cc1S(=O)(=O)NC	1%	-13%	·	·	31%	-1%[59 µM]
CCN(CC)S(=O)(=O)N1CCC(C(=O)NCc2ccc(C)cc2)CC1	5%	1%	-3%	·	13%	-12%
CCc1ccccc1NC(=O)CSc1ncc(S(=O)(=O)c2ccccc2)c(N)n1	-21%	1%	·	·	8%	13µM*
Cc1ccc(N/N=C/c2ccncc2)cc1	?	?	-15%	1	7%	28µM*
O=C(NCCCN1CCN(c2ccc(F)cc2)CC1)Nc1ccccc1Cl	-20%	?	·	·	6%	?
CCCCN1C(=O)C(=O)N(CC(=O)c2cc(C)n(C3CC3)c2C)C1=O	-19%	-10%	2%	-5	-1%	6%[2.33 µM]
O=C1/C(=C\c2ccc(O)cc2)SC(=S)N1Cc1ccccc1	?	50µM*	46%	18	?	·
COc1cccc(C2c3cc4c(cc3OC(N3CCOCC3)C2C)OCO4)c1O (stereo unspecified)	40µM*	·	-1%	11	?	·
COc1cccc(Nc2nnc(SCN3C(=O)c4ccccc4C3=O)s2)c1	-8%	1%	-7%	-6	37%	?
Cc1cc(C)c(NC(=O)COC(=O)CSc2ccc(Br)cc2C)c(C)c1	-20%	2%	-17%	1	7%	3%[59 µM]
COc1ccc(C(=O)c2ccc(OC)c3cccc(O)c23)cc1OC	?	?	-2%	7	6%	56µM*
COc1ccc(Cl)cc1-c1cc(C(=O)N[C@H](C)c2ccccc2)[nH]n1	·	·	5%	1	·	·
Cc1ccc(C)c(/C(O)=C2/C(=O)C(=O)N(CCN3CCOCC3)C2c2ccco2)c1 (stereo unspecified)	79µM*	22µM*	?	-2	?	?
